Inconclusive results are not listed. Where a call stands in place of a potency, no number is given. Calls of active or inactive are those of the source. The call rests on the fitted dose curve; in most records, active means well fitted inhibition curve with a large enough effect; inconclusive means small, poorly fitted or top-dose-only effect; inactive means flat fitted curve, though single readings scatter.

A short description of this test: P-glycoprotein substrates identified in KB-8-5-11 adenocarcinoma cell line, qHTS therapeutic library screen (AID 1346987). Further: nearly all actives have a fitted effect of over 65% in size. The settings on record: KB-8-5-11 (P-gp overexpressing) viability, CellTiter-Glo, 72 h; series mostly up to 44.5 µM. The method, boiled down: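 KB-8-5-11, a colchicine-selected P-gp-overexpressing KB-3-1 subline, was grown without colchicine for the assay. Cells were seeded at 500 cells/well, dosed in concentration-response and incubated 72 h at 37 degree C, 5% CO2. Viability was read by CellTiter-Glo luminescence.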
`N[C@H]1C[C@H]1c1ccc(-c2cccc(O)c2)cc1`: the Potency entry was “inactive”.

As for `CCC[C@@H]1C[C@@H](C(=O)N[C@@H]([C@H]2O[C@H](SC)[C@H](OP(=O)(O)O)[C@@H](O)[C@H]2O)[C@H](C)Cl)N(C)C1`, the Potency entry was “inactive”.

For `CC(=O)N[C@H]1[C@H](O[C@H]2CC[C@@]3(C)C(CC[C@]4(C)C3CC=C3C5CC(C)(C)CC[C@]5(C(=O)O)[C@H](O[C@@H]5O[C@H](CO)[C@@H](O)[C@H](O)[C@H]5O)C[C@]34C)C2(C)C)O[C@H](CO[C@@H]2OC[C@H](O)[C@H](O)[C@H]2O[C@@H]2OC[C@@H](O)[C@H](O)[C@H]2O)[C@@H](O)[C@@H]1O` (stereo partly specified), the outcome is “inactive [at 9.29 µM]”.

`C=C1CCC2C(C)(C)C(O)CCC2(C)C1CCC(C)CCOC(=O)CCC(=O)O` (stereo unspecified): the Potency result was “inactive”.

`COc1ccc(/C=C/C(=O)O[C@@H]2[C@@H](O)[C@H](C)O[C@@H](OC3C4C=COC(O[C@@H]5O[C@H](CO)[C@@H](O)[C@H](O)[C@H]5O)C4C4(CO)OC34)[C@@H]2O)cc1OC` (stereo partly specified): the Potency result is “inactive”.

As to `CC1CCC2(C(=O)OC3OC(CO)C(O)C(O)C3O)CCC3(C(=O)O)C(=CCC4C5(C)CCC(OC6OC(C)C(O)C(O)C6O)C(C)(C)C5CCC43C)C2C1C` (stereo unspecified), the Potency result was “inactive”.

The values are drawn from PubChem BioAssay (NCATS).
